The values that follow come from PMC7862700, “An all-to-all approach to the identification of sequence-specific readers for epigenetic DNA modifications on cytosine”.

Common to all, as to assay: DAPPL (digital affinity profiling via proximity ligation, sequencing); 10 mM Tris-HCl pH 7.5, 50 mM NaCl, 1 mM DTT, 4% glycerol, room temperature, 30 min; GST-TFs on glutathione beads, 16-mer random dsDNA library, 0.1% formaldehyde crosslink after washing; high values mean tight binding
What all share (settings): protein: recombinant; tags: N-terminal GST; dsDNA, one strand shown

For one assay, the target named is T1, GABPA (Homo sapiens, UniProt Q06546 1-454).
T1 sequence: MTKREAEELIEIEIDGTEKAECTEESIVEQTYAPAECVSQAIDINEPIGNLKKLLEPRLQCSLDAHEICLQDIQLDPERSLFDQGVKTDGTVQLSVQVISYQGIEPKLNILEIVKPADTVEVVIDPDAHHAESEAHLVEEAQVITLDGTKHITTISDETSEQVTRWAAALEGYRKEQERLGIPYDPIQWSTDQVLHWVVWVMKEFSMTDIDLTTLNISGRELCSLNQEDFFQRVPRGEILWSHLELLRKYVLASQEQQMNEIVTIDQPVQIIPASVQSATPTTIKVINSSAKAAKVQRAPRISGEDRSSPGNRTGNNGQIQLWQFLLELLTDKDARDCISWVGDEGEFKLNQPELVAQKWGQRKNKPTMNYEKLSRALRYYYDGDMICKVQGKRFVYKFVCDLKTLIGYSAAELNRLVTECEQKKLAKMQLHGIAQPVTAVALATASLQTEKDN
In a few lines:
(§1)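 GST fusions of human transcription factors were expressed in yeast and captured with glutathione beads. Once given DNA barcodes and pooled alongside a tag-only sample, they were incubated for 30 min at room temperature with 200 nmole of a random double-stranded 16-mer DNA library in Tris/NaCl/DTT/glycerol buffer, then washed, crosslinked (0.1% formaldehyde), proximity-ligated, PCR-amplified and sequenced on an Illumina NextSeq500. The binding signal of each hexamer is its read frequency for a factor divided by its frequency for the tag-only sample.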

For another assay, the target named is ELF1 (Homo sapiens, UniProt P32519 1-619). In a few lines: as §1
Sequence of ELF1 (P32519 whole entry): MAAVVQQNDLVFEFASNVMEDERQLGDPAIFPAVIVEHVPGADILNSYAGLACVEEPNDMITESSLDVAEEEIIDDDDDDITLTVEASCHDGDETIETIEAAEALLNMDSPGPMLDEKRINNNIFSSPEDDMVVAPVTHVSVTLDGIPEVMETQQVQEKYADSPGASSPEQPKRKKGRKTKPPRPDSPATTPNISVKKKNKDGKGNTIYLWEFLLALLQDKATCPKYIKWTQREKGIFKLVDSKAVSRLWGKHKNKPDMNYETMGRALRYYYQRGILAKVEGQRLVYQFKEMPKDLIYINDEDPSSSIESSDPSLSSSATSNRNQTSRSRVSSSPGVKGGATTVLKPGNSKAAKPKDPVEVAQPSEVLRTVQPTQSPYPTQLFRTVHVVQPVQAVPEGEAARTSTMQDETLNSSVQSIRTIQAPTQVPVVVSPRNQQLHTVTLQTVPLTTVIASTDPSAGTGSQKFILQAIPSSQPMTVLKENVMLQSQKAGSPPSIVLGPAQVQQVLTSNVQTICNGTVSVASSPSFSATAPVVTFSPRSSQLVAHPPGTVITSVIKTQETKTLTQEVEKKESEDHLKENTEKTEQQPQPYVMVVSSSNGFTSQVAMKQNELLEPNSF
A further assay has as its target T2, EHF (Homo sapiens, UniProt Q9NZC4 1-300).
T2 sequence: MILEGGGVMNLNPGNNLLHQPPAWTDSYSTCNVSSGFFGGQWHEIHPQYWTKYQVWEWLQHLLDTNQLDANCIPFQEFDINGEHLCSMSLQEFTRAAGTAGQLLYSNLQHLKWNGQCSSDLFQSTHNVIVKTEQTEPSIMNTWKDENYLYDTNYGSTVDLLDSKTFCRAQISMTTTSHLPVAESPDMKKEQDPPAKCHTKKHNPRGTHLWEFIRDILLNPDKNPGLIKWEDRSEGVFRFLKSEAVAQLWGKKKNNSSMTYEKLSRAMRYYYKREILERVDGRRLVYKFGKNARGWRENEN
Put shortly:
as §1

A further assay concerns the target ETV5 (Homo sapiens, UniProt P41161 1-510). Put shortly: as §1
For the next assay, the target named is ELF4 (Homo sapiens, UniProt Q99607 1-663). Put shortly: as §1
Sequence of ELF4 (Q99607 whole entry): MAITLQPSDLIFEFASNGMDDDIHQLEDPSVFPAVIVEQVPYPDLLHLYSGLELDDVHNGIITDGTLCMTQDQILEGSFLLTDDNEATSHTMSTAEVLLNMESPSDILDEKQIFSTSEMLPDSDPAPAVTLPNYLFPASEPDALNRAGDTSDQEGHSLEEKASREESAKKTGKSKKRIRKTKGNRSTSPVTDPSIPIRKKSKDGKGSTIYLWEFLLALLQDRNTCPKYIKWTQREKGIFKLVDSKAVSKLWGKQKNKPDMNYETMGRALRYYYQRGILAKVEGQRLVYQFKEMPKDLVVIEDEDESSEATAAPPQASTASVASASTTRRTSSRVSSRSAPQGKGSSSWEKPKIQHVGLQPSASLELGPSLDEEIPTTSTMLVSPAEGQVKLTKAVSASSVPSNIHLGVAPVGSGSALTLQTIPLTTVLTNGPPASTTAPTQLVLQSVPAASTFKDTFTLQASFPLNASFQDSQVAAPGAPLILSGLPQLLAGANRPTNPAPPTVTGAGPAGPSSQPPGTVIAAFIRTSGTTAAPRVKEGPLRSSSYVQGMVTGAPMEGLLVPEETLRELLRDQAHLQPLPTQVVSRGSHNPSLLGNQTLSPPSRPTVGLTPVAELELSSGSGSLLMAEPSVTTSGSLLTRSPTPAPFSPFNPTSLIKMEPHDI
For another assay, the target named is T3, ELK4 (Homo sapiens, UniProt P28324-2 1-405).
T3 sequence: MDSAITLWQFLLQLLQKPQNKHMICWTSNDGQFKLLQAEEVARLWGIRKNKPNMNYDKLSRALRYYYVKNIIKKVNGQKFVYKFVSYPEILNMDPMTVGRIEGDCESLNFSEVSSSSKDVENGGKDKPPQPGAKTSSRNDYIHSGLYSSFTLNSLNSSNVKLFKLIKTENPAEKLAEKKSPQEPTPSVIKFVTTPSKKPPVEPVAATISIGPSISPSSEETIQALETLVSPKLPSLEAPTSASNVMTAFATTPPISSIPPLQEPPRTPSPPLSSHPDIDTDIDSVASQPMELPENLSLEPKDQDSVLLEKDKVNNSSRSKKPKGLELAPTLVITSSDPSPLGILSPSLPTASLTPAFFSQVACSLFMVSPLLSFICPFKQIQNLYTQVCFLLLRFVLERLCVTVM
In a few lines: as §1

A further assay concerns the target T4, ETV2 (Homo sapiens, UniProt O00321 1-342).
T4 sequence: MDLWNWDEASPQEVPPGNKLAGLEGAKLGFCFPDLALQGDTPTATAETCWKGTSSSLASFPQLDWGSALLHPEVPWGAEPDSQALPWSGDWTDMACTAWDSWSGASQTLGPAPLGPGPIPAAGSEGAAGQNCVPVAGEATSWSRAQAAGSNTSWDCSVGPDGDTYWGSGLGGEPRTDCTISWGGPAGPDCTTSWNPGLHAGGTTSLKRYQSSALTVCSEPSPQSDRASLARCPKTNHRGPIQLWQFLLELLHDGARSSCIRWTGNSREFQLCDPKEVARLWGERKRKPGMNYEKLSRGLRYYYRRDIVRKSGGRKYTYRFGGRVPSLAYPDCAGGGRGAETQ
In a few lines:
as §1

The next assay deals with T5, ELF3 (Homo sapiens, UniProt P78545 1-371).
T5 sequence: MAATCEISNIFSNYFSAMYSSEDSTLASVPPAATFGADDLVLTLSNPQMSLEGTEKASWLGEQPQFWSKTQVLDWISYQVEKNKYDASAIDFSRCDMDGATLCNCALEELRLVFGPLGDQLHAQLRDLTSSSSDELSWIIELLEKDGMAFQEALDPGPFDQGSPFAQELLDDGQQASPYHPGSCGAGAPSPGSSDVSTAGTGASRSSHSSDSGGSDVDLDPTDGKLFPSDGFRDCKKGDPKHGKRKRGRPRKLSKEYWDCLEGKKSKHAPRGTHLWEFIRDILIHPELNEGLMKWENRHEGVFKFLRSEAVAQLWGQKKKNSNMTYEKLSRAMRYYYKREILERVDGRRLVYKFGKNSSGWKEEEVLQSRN
Put shortly:
as §1

The next assay has as its target T6, ETV3L (Homo sapiens, UniProt Q6ZN32 1-361).
T6 sequence: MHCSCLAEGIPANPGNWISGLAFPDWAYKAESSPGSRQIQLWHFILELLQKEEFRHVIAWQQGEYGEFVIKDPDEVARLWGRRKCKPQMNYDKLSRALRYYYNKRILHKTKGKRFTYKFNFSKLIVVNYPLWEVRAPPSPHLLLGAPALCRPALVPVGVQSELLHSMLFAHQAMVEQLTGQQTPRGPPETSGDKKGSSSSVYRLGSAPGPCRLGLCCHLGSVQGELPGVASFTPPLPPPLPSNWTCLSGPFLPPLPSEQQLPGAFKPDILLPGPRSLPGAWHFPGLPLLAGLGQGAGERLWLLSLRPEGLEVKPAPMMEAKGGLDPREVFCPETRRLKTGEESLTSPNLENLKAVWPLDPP
In a few lines:
as §1

A further assay concerns the target T7, ETS2 (Homo sapiens, UniProt P15036 1-469).
T7 sequence: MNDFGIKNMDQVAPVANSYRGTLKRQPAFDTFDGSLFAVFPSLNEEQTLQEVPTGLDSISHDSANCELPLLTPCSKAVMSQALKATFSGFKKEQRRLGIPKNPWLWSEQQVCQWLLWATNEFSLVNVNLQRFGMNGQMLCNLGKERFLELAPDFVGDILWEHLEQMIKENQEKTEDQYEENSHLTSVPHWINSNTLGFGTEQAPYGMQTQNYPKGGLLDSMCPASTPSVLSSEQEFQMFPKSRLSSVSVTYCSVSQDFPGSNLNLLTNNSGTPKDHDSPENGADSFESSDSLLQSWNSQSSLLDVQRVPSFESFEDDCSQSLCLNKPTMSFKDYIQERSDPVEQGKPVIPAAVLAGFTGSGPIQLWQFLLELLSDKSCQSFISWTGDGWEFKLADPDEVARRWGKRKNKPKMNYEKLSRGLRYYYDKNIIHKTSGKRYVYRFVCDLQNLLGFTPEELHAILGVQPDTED
In a few lines:
as §1

A further assay addresses T8, ETV7 (Homo sapiens, UniProt Q9Y603 1-341).
T8 sequence: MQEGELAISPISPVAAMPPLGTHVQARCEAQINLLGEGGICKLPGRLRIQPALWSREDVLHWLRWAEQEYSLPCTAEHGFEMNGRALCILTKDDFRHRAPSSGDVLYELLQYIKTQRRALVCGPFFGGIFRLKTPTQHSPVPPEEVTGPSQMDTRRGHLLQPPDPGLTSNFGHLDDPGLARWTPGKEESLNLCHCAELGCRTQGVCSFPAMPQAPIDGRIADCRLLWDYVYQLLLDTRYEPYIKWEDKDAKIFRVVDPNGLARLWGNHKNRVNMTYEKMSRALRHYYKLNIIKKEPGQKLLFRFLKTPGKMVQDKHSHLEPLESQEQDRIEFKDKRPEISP
Put shortly: as §1

The target in another assay is T9, ETV3 (Homo sapiens, UniProt P41162-2 1-143).
T9 sequence: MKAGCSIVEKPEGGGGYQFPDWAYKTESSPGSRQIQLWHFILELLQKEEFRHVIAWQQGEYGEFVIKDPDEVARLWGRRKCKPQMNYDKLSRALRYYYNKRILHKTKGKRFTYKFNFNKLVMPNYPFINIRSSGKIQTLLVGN
Put shortly:
as §1

Sequence of ETV5 (P41161 whole entry): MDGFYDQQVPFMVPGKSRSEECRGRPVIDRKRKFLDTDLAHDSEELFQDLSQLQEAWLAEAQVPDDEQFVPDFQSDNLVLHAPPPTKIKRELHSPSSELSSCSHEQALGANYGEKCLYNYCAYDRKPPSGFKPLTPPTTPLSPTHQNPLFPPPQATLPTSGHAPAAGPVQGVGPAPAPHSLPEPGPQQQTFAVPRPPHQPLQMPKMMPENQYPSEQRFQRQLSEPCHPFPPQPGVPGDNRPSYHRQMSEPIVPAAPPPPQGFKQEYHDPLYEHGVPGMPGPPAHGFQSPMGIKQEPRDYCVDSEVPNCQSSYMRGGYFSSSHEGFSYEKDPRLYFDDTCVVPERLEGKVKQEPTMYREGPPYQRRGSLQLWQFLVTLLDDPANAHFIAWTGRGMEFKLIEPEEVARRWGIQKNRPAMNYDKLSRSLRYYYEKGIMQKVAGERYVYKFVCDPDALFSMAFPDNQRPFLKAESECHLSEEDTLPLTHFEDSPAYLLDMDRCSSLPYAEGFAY

Consider CCAAGC, for which the binding signal is 1.06 fold enrichment (6-mer frequency, TF over GST control) in the assay with GABPA; 1.04 fold enrichment (6-mer frequency, TF over GST control) with ELF1; 1.02 fold enrichment (6-mer frequency, TF over GST control) with EHF; 1.09 fold enrichment (6-mer frequency, TF over GST control) with ETV5; 1.07 fold enrichment (6-mer frequency, TF over GST control) with ELF4; 1.03 fold enrichment (6-mer frequency, TF over GST control) in the assay with ELK4. Further, the binding signal with ETV2 is 1.02 fold enrichment (6-mer frequency, TF over GST control); with ELF3, 1.2 fold enrichment (6-mer frequency, TF over GST control); in the assay with ETV3L, 1.01 fold enrichment (6-mer frequency, TF over GST control); in the assay with ETS2 it was 1.03 fold enrichment (6-mer frequency, TF over GST control); in the assay with ETV7, 1.06 fold enrichment (6-mer frequency, TF over GST control); with ETV3, 1.03 fold enrichment (6-mer frequency, TF over GST control).
